Compounds with a hit are over-represented: about 2.8% of the library has one in this group of screens.
TWEAK-Fn14 inh – inhibitors of TWEAK-Fn14 interaction signaling. TWEAK-stimulated Fn14 reporter cells, luciferase luminescence, 8 h. inhibition, % at 10 µM. 2% of 360,000 active. AID 1159606; in the data active = inhibition above about 50%
EWS-Fli block – blocks EWS/Fli oncoprotein-driven transcription; A673 NR0B1-luciferase reporter, viability-normalised; 0.67% of 350,000 active; inhibition, % at 12.6 µM;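 active = mean inhibition of at least 50% after viability correction, with every replicate also passing that limit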;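 also: firefly luciferase signal divided by Alamar Blue viability fluorescence both relative to DMSO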
TROY NFkB inh – blocks TROY-dependent signaling in reporter cells; 0.98% of 360,000 active; Q293 LMP1-TROYcd NF-kB luciferase reporter, 4 h; inhibition, % at 10 µM;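 active = compounds whose plate-normalised and pattern-corrected inhibition of the luciferase reporter signal at the single screening dose is 50% or more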
PAX8 reporter – lowers PAX8-driven luciferase in RMG-I cells; AID 652154; inhibition, % at 12.6 µM; 1.2% of 360,000 active; RMG-I TPO-luciferase reporter, SteadyGlo, 24 h;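 active = mean replicate inhibition at least 60% with every replicate also reaching 60%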;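 also: luciferase light reporting Pax8 driven TPO promoter activity; plate controls were median of neutral control wells for no effect and mitoxantrone controls for full effect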
LGR2 antag – Drosophila LGR2 receptor signaling inhibition; AID 720647; HEK293 LGR2, CRE-luciferase, bursicon-stimulated, 4 h; inhibition, % at 9.99 µM; 0.35% of 380,000 active;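 active = drop in luminescence signal, shown as inhibition above about 50% in the replicate tests, limit read from the data, passing the limit was not always enough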;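 also: agonist challenge used bursicon conditioned medium at about half maximal strength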
Numbers without * were called inactive; ? = inconclusive; . = no result given.

SMILES	TWEAK-Fn14 inh	EWS-Fli block	TROY NFkB inh	PAX8 reporter	LGR2 antag
Cc1cc(C(=O)CN2C(=O)C(=O)N(Cc3ccco3)C2=O)c(C)n1CCc1ccc(F)cc1	6	4	0	12	15
O=C1CNC(=S)N1c1nc(-c2ccccc2)cs1	-9	-69	-36	-169	-70
COc1cc(C(=O)NC2CCN(C)CC2)ccc1Nc1ncc2c(n1)N(Cc1ccccc1)CCC(=O)N2C	13	55*	-27	-296	-7
O=C(CSc1nc2c(cnn2-c2ccc(F)cc2)c(=O)[nH]1)N1N=C(c2cccs2)CC1c1ccc(F)cc1 (stereo unspecified)	57*	14	50*	-32	-1
O=C(NCC1CC1(Cl)Cl)Nc1ccc(Cl)c(Cl)c1 (stereo unspecified)	29	-134	53*	-136	-82
COc1ccc(C#Cc2c(-c3ccsc3)oc3ccc(N4CCOCC4)cc23)cc1	-37	-42	-56	-50	-18
C[C@H](CO)N1C[C@H](C)[C@H](CN(C)C(=O)[C@H](Cc2ccccc2)N(C)C)OCc2ccccc2-c2c(n(C)c3ccccc23)C1=O	.	14	.	116*	-18
CC1(C)CC(=O)C=C(c2ccc(-c3cnc4ccccc4c3)cc2)C1=O	85*	0	92*	-61	63*
CCOC(=O)Nc1ccc2c(c1)C(=NNC(N)=S)c1ccccc1-2	38	16	48	28	83*
CCOC(=O)CSc1nc2sc3c(c2c(=O)n1-c1ccccc1)CCN(C)C3	-11	1	0	3	0
CCCN1C[C@H](C)[C@@H](OC)CN(C)C(=O)c2ccc(NC(=O)c3cccc(F)c3)cc2OC[C@H]1C	.	2	.	-19	-2
C[C@H](CO)N1C[C@H](C)[C@@H](CN(C)Cc2ccncc2)Oc2ccc(NC(=O)Nc3ccc(C(F)(F)F)cc3)cc2CC1=O	.	.	.	90*	4
O=C(C[C@H]1C=C[C@@H](NC(=O)NC2CCCCC2)[C@H](CO)O1)NCc1ccc(Cl)cc1	.	3	.	11	13
Cc1ccc(S(=O)(=O)Nc2ccc3c(c2)C(=O)N([C@H](C)CO)C[C@@H](C)[C@@H](CN(C)Cc2ccc(Cl)c(Cl)c2)OCCCC[C@H](C)O3)cc1	.	3	.	55	-2
COC1(OC)C(/C=C/c2ccc(Cl)cc2)C(C#N)(C#N)C1(OC)OC (stereo unspecified)	77*	.	13	.	.
COc1ccccc1NC(=O)N[C@@H]1CC[C@@H](CCNC(=O)c2ccc3c(c2)OCO3)O[C@@H]1CO	.	1	.	-1	6
C[C@@H]1CCCCO[C@H](CN(C)Cc2ccc3c(c2)OCO3)[C@H](C)CN([C@H](C)CO)C(=O)c2cc(NC(=O)c3ccncc3)ccc2O1	.	-7	.	-18	-15
COC(=O)Nc1nnc(-c2ccncc2)s1	5	.	-3	.	13
Cc1[nH]c2ccccc2c1C(=O)CN1CCCCC1C (stereo unspecified)	79*	.	.	.	.
CCC(=O)Nc1ccc2c(c1)C(=O)N(C)C[C@H](OC)[C@@H](C)CN(C(=O)C1CC1)[C@H](C)CO2	.	-4	.	0	-7
Cc1nc(SCc2nc3cc(Cl)c(F)cc3[nH]2)c2oc3ccccc3c2n1	53*	9	6	87*	18
O=C(C[C@H]1CC[C@H]2[C@@H](COC[C@@H](O)CN2Cc2ccccc2)O1)NCCCN1CCOCC1	.	1	.	0	2
C[C@H](CO)N1C[C@H](C)[C@H](CN(C)S(=O)(=O)c2ccc(Cl)cc2)OCCCC[C@H](C)Oc2ccc(NC(=O)Nc3ccccc3)cc2C1=O	.	-2	.	65*	9
O=C(NC1(Cc2ccccc2)CCN(Cc2ccc(-c3ccccc3)cc2)C1=O)c1ccccc1 (stereo unspecified)	59*	-6	62*	0	56*
COc1ccc(OC)c(COC(=O)c2cc([N+](=O)[O-])ccc2N2CCOCC2)c1	-18	65*	-9	25	-4
SMILES	TWEAK-Fn14 inh	EWS-Fli block	TROY NFkB inh	PAX8 reporter	LGR2 antag
C[C@H](CO)N1C[C@H](C)[C@H](CN(C)S(=O)(=O)c2ccc(Cl)cc2)OCCCC[C@H](C)Oc2ccc(NC(=O)Cc3ccccc3)cc2C1=O	.	8	.	?	-3
Cc1cc(C(=O)N2CC=C(c3ccccc3)CC2)c2ccccc2n1	4	72*	24	46	-16
Cc1ccc(S(=O)(=O)N(C)C[C@@H]2OCCCC[C@@H](C)Oc3ccc(NC(=O)Nc4cccc5ccccc45)cc3C(=O)N([C@H](C)CO)C[C@H]2C)cc1	.	0	.	-3	1
Cc1noc(C)c1S(=O)(=O)N(C)C[C@@H]1Oc2ccc(NC(=O)C3CCCCC3)cc2CC(=O)N([C@H](C)CO)C[C@@H]1C	.	8	.	.	20
COc1ccc2[nH]c3c(c2c1)CC(C)NC3=O (stereo unspecified)	71*	16	50	-16	28
CN1CCN(C(=O)C[C@H]2CC[C@@H](NC(=O)Cc3ccccn3)[C@H](CO)O2)CC1	.	-3	.	-3	-7
COc1ccc(-n2c(N)c(C(=O)NCc3ccco3)c3nc4ccccc4nc32)c(OC)c1	25	.	9	.	9
COc1cccc(NC(=O)N2CC(=O)N3[C@H](C2)[C@@H](c2ccc(C#CC4CCCCC4)cc2)[C@@H]3CO)c1	.	-6	.	-31	8
C[C@@H]1CCCCO[C@@H](CN(C)S(=O)(=O)c2ccc(F)cc2)[C@H](C)CN([C@H](C)CO)C(=O)c2cc(NC(=O)Nc3ccc(C(F)(F)F)cc3)ccc2O1	.	10	.	73*	2
COc1ccc2cnn(Cc3ccccc3)c(=O)c2c1OC	28	.	51*	.	.
